Measurements published in PubChem BioAssay AID1259417 (TB Discovery Research, Infectious Disease Research Institute, 2018).
The whole screen tested about 1,100 compounds, of which about 760 (69%) were called active. How the calls were made is not given here. So high a share suggests a set chosen from earlier hits. This is one part of the list.

Experiment: M. tuberculosis growth inhibition, HTS (AID 1259417);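 further: bacteria grown with compound for 5 days at 37 °C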
Details: stronger effect = higher value, concentration not given here
[1] = M. tuberculosis DsRed fluorescence growth inhibition
[2] = M. tuberculosis growth inhibition

Row | Structure (SMILES) | inhibition [1] | inhibition [2]
1 | CCOC(=O)COc1ccc(C(=O)Nc2cccc(Cl)c2C)cc1 | 97.7% (active) | 97.9%
2 | CCc1ccc(OCC(=O)NNC(=O)c2cnccn2)c(Br)c1 | 93.6% (active) | 95.4%
3 | COc1ccc(Nc2nc(-c3ccccn3)cs2)c(OC)c1 | 92.1% (active) | 83.9%
4 | NC(=O)c1c(NC(=O)c2c(F)c(F)c(F)c(F)c2F)sc2c1CCCCCC2 | 43.3% (active) | 78.9%
5 | CCN(CC)c1ccc(/C=C(/C#N)c2nc3ccccc3[nH]2)c(OC(C)C)c1 | 22.6% (active) | 47%
6 | CCOC(=O)c1ccc(NC(=O)c2ccc(C)s2)cc1 | 91.5% (active) | 65.1%
7 | CCCCc1cc(=O)oc2cc(OCC(=O)OCc3ccccc3)c(Cl)cc12 | 33.1% (active) | 73.7%
8 | CC(C)C(=O)Nc1nnc(-c2ccc(Br)cc2)o1 | 23.4% (active) | 38.6%
9 | Cc1ccc(-c2csc3nc(SCC(N)=O)n(-c4ccccc4)c(=O)c23)cc1C | 4.1% (inactive) | -0.946%
10 | CCOC(=O)CSc1nc(N)c(C#N)c(CC(C)C)c1C#N | -5.9% (inactive) | -4.83%
11 | Cc1cccc(Nc2nc(-c3ccccn3)cs2)n1 | 91.2% (active) | 97.6%
12 | Cc1cc(C)cc(COc2ccc3c(C)c(CCC(=O)O)c(=O)oc3c2C)c1 | 13.5% (inactive) | -13.6%
13 | COc1cc(CNC23CC4CC(CC(C4)C2)C3)ccc1OCc1ccccc1 | 99.4% (active) | 96.2%
14 | CCOC(=O)COc1c(Cl)cc(C=C(C#N)c2nc3ccc(OC)cc3[nH]2)cc1Cl | 45.4% (active) | 50.3%
15 | Cc1cc(Sc2ncnc(N)c2[N+](=O)[O-])ncn1 | 99.4% (active) | 100%
16 | COC(=O)CSc1nc(N)c2c3c(sc2n1)CCCC3 | 44.7% (active) | 75%
17 | COc1ccc(NC(=O)CC23CC4CC(CC(C4)C2)C3)cc1[N+](=O)[O-] | 71% (active) | 49.1%
18 | Oc1ccccc1-c1n[nH]c(/C=C/c2ccc(Cl)cc2)n1 | 2.06% (inactive) | -29.9%
19 | Cc1ccc(-c2csc(Nc3ccc(S(N)(=O)=O)cc3)n2)cc1 | 33.4% (active) | 44.5%
20 | Cc1ccc(C(=O)NCCC23CC4CC(CC(C4)C2)C3)cc1 | 100% (active) | 97.3%
21 | O=C(CC12CC3CC(CC(C3)C1)C2)Nc1ccc(Br)cc1 | 50.7% (active) | 17.6%
22 | CCOC(=O)CSc1nc(N)c(C#N)c(-c2cccs2)c1C#N | -3.66% (inactive) | 10.2%

Row | Structure (SMILES) | inhibition [1] | inhibition [2]
23 | Cc1ccc2nc(N(CCCn3ccnc3)C(=O)c3ccco3)sc2c1 | 96.9% (active) | 98.4%
24 | CCCCCCCCOC(=O)c1c(CSC(=N)N)n(C)c2cc(Br)c(OC(C)=O)cc12 | 26.7% (inactive) | 4.13%
25 | CCOc1ccc(NC(=O)c2c(NC(=O)CNCCN3CCOCC3)sc3c2CCC3)cc1 | 100% (active) | 101%
26 | Cc1ccc2sc(NNC(=O)C3COc4ccccc4O3)nc2c1C (stereo unspecified) | -2.21% (inactive) | -8.62%
27 | c1ccc2sc(NC3=NCN(Cc4ccc5c(c4)OCO5)CN3)nc2c1 | 17.9% (active) | 69.1%
28 | O=C1c2cccc3cccc(c23)C(=O)N1CCN1CCN(CC(O)COc2ccccc2Cl)CC1 (stereo unspecified) | -4.11% (inactive) | -8.38%
29 | Cc1cccc(-n2nc([N+](=O)[O-])c(=NCCC3=CCCCC3)n2O)c1 | 101% (active) | 54.8%
30 | N#Cc1ccc(NC(=O)CSc2ccc(Br)cc2)cc1 | 8.52% (active) | 46.8%
31 | CC1=NN(C(=O)c2ccccc2)C(O)(c2ccncc2)C1 (stereo unspecified) | 97.7% (active) | 94.3%
32 | COc1ccc(OC(C)C(=O)Nc2ccc(Cl)cc2C)cc1 (stereo unspecified) | 1.5% (inactive) | -1.86%
33 | C=CCOC(=O)COc1ccc2cc(-c3ccccc3)c(=O)oc2c1 | 93.1% (active) | 97%
34 | Cc1ccn2c(-c3csc(Nc4ccccn4)n3)c(C)nc2c1 | 98.9% (active) | 100%
35 | COc1ccc(-c2nsc(SCC(=O)NCC3CCCO3)n2)cc1 (stereo unspecified) | 95.7% (active) | 76.1%
36 | CCOC(=O)c1c(C)oc2ccc(OC(=O)c3cccs3)cc12 | -0.261% (inactive) | 2.41%
37 | CC(C)(C)c1ccc(Cn2cnc([N+](=O)[O-])n2)cc1 | 98.3% (active) | 96.6%
38 | NC(=O)c1c(NC(=O)c2c(F)c(F)c(F)c(F)c2F)sc2c1CCC2 | 98.9% (active) | 95.4%
39 | COc1ccc(N2C(=O)C(F)(F)C2c2ccccc2F)cc1 (stereo unspecified) | 33.6% (active) | 75.8%
40 | CC(C)OC(=O)COc1ccc2cc(-c3ccccc3)c(=O)oc2c1 | 61.1% (active) | 80.6%
41 | CCC1CCCCN1C(=S)NC(=O)c1ccc(F)cc1 (stereo unspecified) | 7.93% (inactive) | 0.813%
42 | CN(Cc1ccccc1)C(=S)NC(=O)c1cccs1 | 23.4% (active) | 33.4%
43 | CCCn1nnnc1NC(=O)c1cccs1 | 18.2% (inactive) | 29.4%
